Results as given in PubChem BioAssay (EPA / NIEHS).
The source made the active and inactive calls. Rule for the calls: active = hit-call score of the fitted dose curve at least 0.9, where 1 is the maximum; inactive = score below 0.9.

Key:
Conditions in all cases: mRNA level, 48 h; actives raise or lower the signal
[1] = read-out: Interleukin 6 (IL6), IL6 (gene 3569); assay: LTEA_HepaRG_IL6: Life Technologies and Expression Analysis (LTEA) Assay for Interleukin 6 (IL6) using HepaRG (AID 2283509)
In short: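 qRT-PCR read-out of IL6 transcript, normalized to three housekeeping genes, after 48 h chemical exposure of HepaRG cells; 8-point half-log series, top 100 uM, 0.5% DMSO vehicle. Bidirectional curve fitting against DMSO baseline.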

[2] = read-out: Interleukin 6 Receptor (IL6R), IL6R (gene 3570); assay: LTEA_HepaRG_IL6R: Life Technologies and Expression Analysis (LTEA) Assay for Interleukin 6 Receptor (IL6R) using HepaRG (AID 2283510)
In short: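 Cells were thawed, plated and cultured 48 h, then medium was changed to serum-free induction medium. Chemicals were added in duplicate (100 uM top, half-log steps, 0.5% DMSO) for 48 h. Lysates were analyzed by qRT-PCR for IL6R expression.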

[3] = read-out: Potassium channel subfamily K member 1 (KCNK1), KCNK1 (gene 3775); assay: LTEA_HepaRG_KCNK1: Life Technologies and Expression Analysis (LTEA) Assay for Potassium channel subfamily K member 1 (KCNK1) using HepaRG (AID 2283511)
In short: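 HepaRG, 48 h exposure, 8-pt half-log series top 100 uM, 0.5% DMSO vehicle, duplicates. Readout: KCNK1 transcript by qRT-PCR (Fluidigm array), housekeeping-normalized; bidirectional curve fit relative to DMSO baseline.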

[4] = read-out: Keratin 19 (KRT19), KRT19 (gene 3880); assay: LTEA_HepaRG_KRT19: Life Technologies and Expression Analysis (LTEA) Assay for Keratin 19 (KRT19) using HepaRG (AID 2283512)
In short: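 Gene-expression endpoint in the human liver line HepaRG after 48 h exposure to up to 100 uM test chemical with 0.5% DMSO vehicle; KRT19 mRNA by qRT-PCR, analyzed bidirectionally versus DMSO.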

[5] = read-out: JUN Transcription Factor, JUN (gene 3725); assay: LTEA_HepaRG_JUN: Life Technologies and Expression Analysis (LTEA) Assay for JUN Transcription Factor using HepaRG (AID 2283513)
In short: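 Read-out is JUN transcript level by TaqMan qRT-PCR, normalized to ACTB, GAPDH and POLR2A, after 48 h chemical treatment of HepaRG cells. Concentration-response spanned eight half-log points up to 100 uM in 0.5% DMSO.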

[6] = read-out: Lipase C (LIPC), LIPC (gene 3990); assay: LTEA_HepaRG_LIPC: Life Technologies and Expression Analysis (LTEA) Assay for Lipase C (LIPC) using HepaRG (AID 2283514)
In short: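 HepaRG, 48 h exposure, 8-pt half-log series from 100 uM in 0.5% DMSO, duplicates. Readout: LIPC mRNA by Fluidigm qRT-PCR, housekeeping-normalized (ACTB/GAPDH/POLR2A). Gain or loss fitted bidirectionally against DMSO baseline.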

[7] = read-out: Lipoprotein lipase (LPL), LPL (gene 4023); assay: LTEA_HepaRG_LPL: Life Technologies and Expression Analysis (LTEA) Assay for Lipoprotein lipase (LPL) using HepaRG (AID 2283515)
In short: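 HepaRG, 48 h exposure, 8-pt half-log dilutions from 100 uM, 0.5% DMSO vehicle, duplicates; qRT-PCR (Fluidigm array) of LPL mRNA vs housekeeping genes; bidirectional curve fit relative to DMSO baseline.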

[8] = read-out: MicroRNA 122 (MIR122), gene 406906; assay: LTEA_HepaRG_MIR122: Life Technologies and Expression Analysis (LTEA) Assay for MicroRNA 122 (MIR122) using HepaRG (AID 2283516); note: the transcript read is the microRNA miR-122
In short: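 Human liver HepaRG cultures receive test chemicals for 48 h at eight half-log concentrations from 100 uM. Expression is quantified by qRT-PCR with ACTB/GAPDH/POLR2A normalization and fitted bidirectionally against 0.5% DMSO.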

[9] = read-out: matrix metalloproteinase-10 (MMP10), MMP10 (gene 4319); assay: LTEA_HepaRG_MMP10: Life Technologies and Expression Analysis (LTEA) Assay for matrix metalloproteinase-10 (MMP10) using HepaRG (AID 2283517)
In short: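 Transcript levels come from Fluidigm qRT-PCR normalized to three housekeeping genes, with curves fitted bidirectionally against 0.5% DMSO. Human HepaRG cells were dosed for 48 hours at concentrations up to 100 uM.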

[10] = read-out: MYC, MYC (gene 4609); assay: LTEA_HepaRG_MYC: Life Technologies and Expression Analysis (LTEA) Assay for MYC using HepaRG (AID 2283518)
In short: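 Cells are thawed, plated and cultured 48 h, then treated for 48 h with test chemicals (eight half-log concentrations from 100 uM, 0.5% DMSO vehicle). RNA is isolated and MYC expression quantified by qRT-PCR against three housekeeping genes.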

[11] = read-out: matrix metalloproteinase-3 (MMP3), MMP3 (gene 4314); assay: LTEA_HepaRG_MMP3: Life Technologies and Expression Analysis (LTEA) Assay for matrix metalloproteinase-3 (MMP3) using HepaRG (AID 2283519)
In short: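 qRT-PCR read-out of MMP3 mRNA (normalised to three housekeeping genes) in HepaRG liver cells after 48 h chemical exposure; 8-point half-log series, top 100 uM, 0.5% DMSO vehicle. Bidirectional curve fitting against DMSO baseline.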

[12] = read-out: Paternally Expressed 10 (PEG10), PEG10 (gene 23089); assay: LTEA_HepaRG_PEG10: Life Technologies and Expression Analysis (LTEA) Assay for Paternally Expressed 10 (PEG10) using HepaRG (AID 2283520);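 for AC50: PEG10 transcript by qRT-PCR normalised to ACTB GAPDH and POLR2A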
In short: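 Human HepaRG cultures are dosed for 48 h across an eight-point half-log series starting at 100 uM, with 0.5% DMSO as vehicle and baseline. Gain or loss of PEG10 transcript is measured by qRT-PCR and fitted in both directions.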

[13] = read-out: Protein phosphatase 2A (PPP2R4), PTPA (gene 5524); assay: LTEA_HepaRG_PPP2R4: Life Technologies and Expression Analysis (LTEA) Assay for Protein phosphatase 2A (PPP2R4) using HepaRG (AID 2283522)
In short: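 Cells were plated, cultured 48 h, switched to serum-free induction medium, then dosed for 48 h (8 points, max 100 uM, 0.5% DMSO). RNA was isolated and PPP2R4 expression measured by TaqMan qRT-PCR.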

[14] = read-out: Phosphatase and tensin (PTEN), PTEN (gene 5728); assay: LTEA_HepaRG_PTEN: Life Technologies and Expression Analysis (LTEA) Assay for Phosphatase and tensin (PTEN) using HepaRG (AID 2283523)
In short: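 HepaRG, 48 h exposure, 8-pt half-log series from 100 uM top, 0.5% DMSO vehicle, duplicates. Readout: Fluidigm qRT-PCR of PTEN transcript; housekeeping normalization (ACTB, GAPDH, POLR2A). Gain or loss fitted relative to DMSO baseline.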

[15] = read-out: solute carrier (SLC22A1), SLC22A1 (gene 6580); assay: LTEA_HepaRG_SLC22A1: Life Technologies and Expression Analysis (LTEA) Assay for solute carrier (SLC22A1) using HepaRG (AID 2283524)
In short: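 qRT-PCR readout (TaqMan, Fluidigm arrays) of SLC22A1 transcript, normalized to three housekeeping genes; bidirectional curve fit relative to 0.5% DMSO vehicle. Differentiated human HepaRG cells, 48 h chemical exposure, top concentration 100 uM, half-log steps, eight points.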

[16] = read-out: Pyruvate Dehydrogenase Kinase 4 (PDK4), PDK4 (gene 5166); assay: LTEA_HepaRG_PDK4: Life Technologies and Expression Analysis (LTEA) Assay for Pyruvate Dehydrogenase Kinase 4 (PDK4) using HepaRG (AID 2283525)
In short: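 HepaRG (human liver line), 48 h chemical exposure, 8-pt half-log CRC top 100 uM, 0.5% DMSO vehicle, duplicates. Readout: TaqMan qRT-PCR of PDK4 mRNA, housekeeping-normalized; gain/loss fit relative to DMSO baseline.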

[17] = read-out: NAD(P)H dehydrogenase [quinone] 1 (NQO1), NQO1 (gene 1728); assay: LTEA_HepaRG_NQO1: Life Technologies and Expression Analysis (LTEA) Assay for NAD(P)H dehydrogenase [quinone] 1 (NQO1) using HepaRG (AID 2283526)
In short: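 Transcript induction or suppression is quantified by qRT-PCR in human HepaRG liver cells dosed for 48 hours. Eight half-log concentrations topping at 100 uM are used, with 0.5% DMSO as vehicle and baseline.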

[18] = read-out: Nuclear factor erythroid 2-related factor 2 (Homo sapiens) (UniProt Q16236); assay: LTEA_HepaRG_NFE2L2: Life Technologies and Expression Analysis (LTEA) Assay for Nuclear factor erythroid 2-related factor 2 (NFE2L2) Transcription Factor using HepaRG (AID 2283527);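 note: TaqMan qRT-PCR transcript level normalised to ACTB GAPDH and POLR2A housekeeping genes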
In short: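 HepaRG, 48 h dosing, 8-pt half-log series from 100 uM in 0.5% DMSO, duplicates. Read-out: NFE2L2 mRNA by qRT-PCR (ACTB/GAPDH/POLR2A normalization). Bidirectional curve fit vs DMSO baseline.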

[19] = read-out: succinate dehydrogenase complex iron sulfur subunit B (SDHB), SDHB (gene 6390); assay: LTEA_HepaRG_SDHB: Life Technologies and Expression Analysis (LTEA) Assay for succinate dehydrogenase complex iron sulfur subunit B (SDHB) using HepaRG (AID 2283528)
In short: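 HepaRG cells (~100,000/well, plated 48 h) exposed in duplicate for 48 h in serum-free induction medium to 8-point half-log series from 100 uM in 0.5% DMSO; mRNA by qRT-PCR normalised to ACTB, GAPDH, POLR2A; bidirectional fit versus DMSO.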

[20] = read-out: Nuclear factor NF-kappa-B p105 subunit (Homo sapiens) (UniProt P19838); assay: LTEA_HepaRG_NFKB1: Life Technologies and Expression Analysis (LTEA) Assay for Nuclear Factor Kappa B Subunit 1 (NFKB1) using HepaRG (AID 2283521);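 note: TaqMan qRT-PCR transcript normalised to ACTB GAPDH and POLR2A housekeeping genes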
In short: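 Differentiated human HepaRG cells in serum-free induction medium with 0.5% DMSO were exposed for 48 h to eight half-log concentrations, top 100 uM, in duplicate. NFKB1 mRNA measured by Fluidigm TaqMan qRT-PCR, normalised to ACTB, GAPDH and POLR2A; bidirectional fit versus DMSO.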

Measured: AC50

Chain of Nuclear factor erythroid 2-related factor 2 (Homo sapiens) (Q16236 whole entry, looked up): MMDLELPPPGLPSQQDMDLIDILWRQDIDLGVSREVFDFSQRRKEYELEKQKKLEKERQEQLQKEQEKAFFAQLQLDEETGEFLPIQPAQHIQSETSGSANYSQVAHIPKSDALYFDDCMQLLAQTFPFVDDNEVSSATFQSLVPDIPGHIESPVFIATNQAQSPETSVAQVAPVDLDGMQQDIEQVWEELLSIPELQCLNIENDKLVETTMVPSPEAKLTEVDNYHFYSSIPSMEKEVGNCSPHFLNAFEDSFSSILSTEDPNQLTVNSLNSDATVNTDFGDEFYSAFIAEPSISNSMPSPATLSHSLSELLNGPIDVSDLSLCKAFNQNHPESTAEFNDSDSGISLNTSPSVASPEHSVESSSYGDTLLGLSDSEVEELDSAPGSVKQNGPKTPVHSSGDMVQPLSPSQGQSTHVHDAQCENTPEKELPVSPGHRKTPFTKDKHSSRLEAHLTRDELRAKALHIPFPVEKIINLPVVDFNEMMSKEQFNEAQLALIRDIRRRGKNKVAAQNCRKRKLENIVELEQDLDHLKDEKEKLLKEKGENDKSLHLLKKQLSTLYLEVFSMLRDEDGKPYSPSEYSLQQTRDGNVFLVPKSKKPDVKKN
Chain of Nuclear factor NF-kappa-B p105 subunit (Homo sapiens) (P19838 whole entry, looked up): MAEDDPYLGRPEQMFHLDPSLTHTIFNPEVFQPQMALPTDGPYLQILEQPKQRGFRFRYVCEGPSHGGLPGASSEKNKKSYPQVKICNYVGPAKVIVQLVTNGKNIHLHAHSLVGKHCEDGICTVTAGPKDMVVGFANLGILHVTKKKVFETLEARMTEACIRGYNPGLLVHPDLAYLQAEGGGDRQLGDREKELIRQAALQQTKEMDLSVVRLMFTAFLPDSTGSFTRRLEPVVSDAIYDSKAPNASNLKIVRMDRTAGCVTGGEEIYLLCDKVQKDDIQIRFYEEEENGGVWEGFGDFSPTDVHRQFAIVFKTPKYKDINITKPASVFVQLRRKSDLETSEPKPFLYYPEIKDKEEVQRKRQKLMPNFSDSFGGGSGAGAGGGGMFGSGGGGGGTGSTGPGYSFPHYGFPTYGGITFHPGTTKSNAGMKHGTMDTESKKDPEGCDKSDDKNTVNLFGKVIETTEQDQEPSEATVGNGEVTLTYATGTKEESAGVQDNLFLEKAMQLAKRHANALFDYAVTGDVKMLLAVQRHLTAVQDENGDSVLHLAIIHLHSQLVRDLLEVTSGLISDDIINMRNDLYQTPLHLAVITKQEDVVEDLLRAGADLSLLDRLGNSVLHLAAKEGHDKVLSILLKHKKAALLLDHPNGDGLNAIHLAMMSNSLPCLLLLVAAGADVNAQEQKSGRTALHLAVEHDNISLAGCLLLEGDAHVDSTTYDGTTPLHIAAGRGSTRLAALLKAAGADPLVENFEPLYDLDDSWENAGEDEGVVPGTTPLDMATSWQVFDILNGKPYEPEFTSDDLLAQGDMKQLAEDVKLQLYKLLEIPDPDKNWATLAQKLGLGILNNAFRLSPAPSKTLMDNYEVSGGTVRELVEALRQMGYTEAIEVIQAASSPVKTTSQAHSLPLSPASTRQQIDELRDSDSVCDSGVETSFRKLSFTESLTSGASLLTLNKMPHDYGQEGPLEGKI

O=c1n(CC2CO2)c(=O)n(CC2CO2)c(=O)n1CC1CO1 (stereo unspecified)
active: [1] 50 µM | [6] 71.5 µM
not listed: [20]
inactive: all other assays above

CNS(=O)(=O)c1cc(C(=O)N2CCC(CCN3C4CCC3CC(n3c(C)nc5ccccc53)C4)(c3cccc(F)c3)CC2)c(Cl)cc1F (stereo unspecified)
active: [4] 18.3 µM | [6] 30.1 µM | [7] 18.2 µM | [8] 18.8 µM | [10] 26.1 µM | [12] 13.3 µM | [15] 18.8 µM | [16] 28.9 µM | [19] 17.3 µM
not listed: [2]
inactive: all other assays above

CC(C)=CCCC(C)=CC=O
not listed: [20]
inactive: all other assays above

COCCOc1cc2cc(C(=O)NC3CCN(C(C)C)CC3)n(CC(=O)Nc3ccc(Cl)cn3)c2cn1
active: [4] 7.89 µM | [6] 45 µM | [7] 8.93 µM | [8] 45 µM | [12] 45 µM | [14] 45 µM | [15] 62.1 µM | [16] 37.4 µM
not listed: [2] | [20]
inactive: all other assays above

Cc1ccc(S(=O)(=O)O)cc1C
not listed: [20]
inactive: all other assays above

C=CC(=C)CCC=C(C)C
not listed: [20]
inactive: all other assays above

CC(C)CC(C)(O)C#CC(C)(O)CC(C)C (stereo unspecified)
not listed: [2] | [20]
inactive: all other assays above

O=C1CCC(N2C(=O)c3ccccc3C2=O)C(=O)N1 (stereo unspecified)
not listed: [2] | [20]
inactive: all other assays above

C=CCCCCCCCCC(=O)O
active: [14] 0.00821 µM
not listed: [2] | [20]
inactive: all other assays above

O=C(O)c1cc(N=Nc2ccc(S(=O)(=O)Nc3ccccn3)cc2)ccc1O
not listed: [2] | [20]
inactive: all other assays above

CCCCC(CC)COC(=O)c1ccc(C(=O)OCC(CC)CCCC)cc1 (stereo unspecified)
not listed: [2] | [20]
inactive: all other assays above

COC(=O)CC(=O)OC
active: [12] 50 µM
not listed: [2] | [20]
inactive: all other assays above
